# Most compounds without a hit are left out; they make up all but 2.7% or so of the library.
# MPTP block: mitochondrial permeability transition pore inhibitors, primary screen, biochemical, isolated mouse mitochondria, absorbance; Ca2+ swelling absorbance, 30 min; inhibition, % at 10 µM; 360,000 compounds, 1.4% hits;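 active = inhibition of 50% or more, scaled per plate between neutral and stimulator controls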;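 note: 0% = DMSO wells given calcium and 100% = 1 mM EGTA wells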
# NRP1-CendR mod: modulators of CendR peptide binding to NRP-1, primary screen, biochemical, fluorescence polarization, uHTS | Neuropilin-1 (Homo sapiens), O14786 | AID 602438, 2012 | 360,000 compounds, 0.85% hits | FAM-RPARPAR peptide binding to NRP-1 | inhibition, % at 25 µM;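 active = inhibition or corrected inhibition above about 18%, plus a signal ratio from 0.5 to 1.5, limit read from the data, passing the limit was not always enough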
# Target sequence (O14786 whole entry, looked up): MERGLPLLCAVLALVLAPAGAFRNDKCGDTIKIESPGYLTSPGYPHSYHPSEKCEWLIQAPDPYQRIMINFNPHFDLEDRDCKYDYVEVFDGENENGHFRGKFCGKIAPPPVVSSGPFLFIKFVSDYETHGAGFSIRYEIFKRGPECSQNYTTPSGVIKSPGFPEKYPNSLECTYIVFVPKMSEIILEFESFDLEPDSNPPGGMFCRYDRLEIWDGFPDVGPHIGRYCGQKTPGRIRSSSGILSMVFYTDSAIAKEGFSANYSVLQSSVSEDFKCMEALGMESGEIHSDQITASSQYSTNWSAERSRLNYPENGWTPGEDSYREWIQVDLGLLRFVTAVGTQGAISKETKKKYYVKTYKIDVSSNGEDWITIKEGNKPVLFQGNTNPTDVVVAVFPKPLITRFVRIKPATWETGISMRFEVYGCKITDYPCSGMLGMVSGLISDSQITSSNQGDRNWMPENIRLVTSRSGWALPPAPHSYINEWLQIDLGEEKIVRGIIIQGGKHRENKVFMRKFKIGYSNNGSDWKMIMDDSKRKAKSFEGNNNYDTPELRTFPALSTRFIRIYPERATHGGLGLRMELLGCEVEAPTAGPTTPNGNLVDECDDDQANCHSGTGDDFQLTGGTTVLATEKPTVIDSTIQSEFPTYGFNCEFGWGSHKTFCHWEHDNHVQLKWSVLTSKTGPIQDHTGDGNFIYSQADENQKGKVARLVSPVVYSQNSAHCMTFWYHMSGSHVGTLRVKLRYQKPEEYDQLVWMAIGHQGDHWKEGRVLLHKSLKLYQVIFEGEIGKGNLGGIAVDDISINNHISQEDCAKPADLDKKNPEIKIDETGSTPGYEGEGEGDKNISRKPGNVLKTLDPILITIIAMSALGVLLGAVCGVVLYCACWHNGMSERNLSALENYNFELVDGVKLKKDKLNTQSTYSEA
# ATG4B inhibitor: ATG4B protease inhibitors, primary screen, biochemical, fluorescence, uHTS; ATG4B cleavage of LC3-PLA2, NBD-HPC fluorescence, 1 h; AID 504462, 2011; 340,000 compounds, 0.51% hits; Cysteine protease ATG4B (Homo sapiens), Q9Y4P1; inhibition, % at 8.33 µM; in the data active = inhibition above about 40%
# CFTR F508del cor: F508del CFTR correction, initial screen, CFBE line, single point; 350,000 compounds, 0.36% hits; CFBE cells, YFP halide quenching; stimulated with forskolin plus potentiator P3; % fluorescence drop versus neutral controls; activity (quench increase), % at 7.58 µM;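 active = mean added fluorescence quench of at least 8% versus neutral control, with both replicates also reaching 8%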;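 note: cells transiently co-express mutant CFTR-F508del with the halide-sensitive YFP; corrector assay measuring rescue of mutant channel to the surface after 24 h compound exposure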
# SKN-1 inh: suppressors of acrylamide-induced Pgst-4::GFP reporter in worms, primary screen, SKN-1 inhibitor project, whole organism, uHTS, GFP/RFP fluorescence ratio, strain VP596; inhibition, % at 21.8 µM; 360,000 compounds, 0.49% hits; C. elegans VP596 Pgst-4::GFP/RFP ratio, 24 h;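 active = interference check ratio from 0.5 to 1.5 plus GFP to RFP signal ratio inhibition reaching or exceeding a fixed threshold, cut at about 30% in these data, passing the limit was not always enough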
# MPTP counter: fluorescence retest of MPTP screen hits in isolated mitochondria, single concentration; inhibition, % at 10 µM; 5,000 compounds, 78% hits; membrane potential, Rhodamine 123 fluorescence; AID 624504, 2012; shares compounds with MPTP block; in the data active = inhibition above about 22%;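 note: 0% = DMSO vehicle and 100% = positive control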
# MPTP swell DR: mitochondrial permeability transition pore inhibitors, dose response, biochemical, absorbance, uHTS hits | shares compounds with MPTP block | isolated mitochondria swelling | IC50, µM | 780 compounds, 58% hits; in the data active = IC50 below about 20 µM
# MPTP counter DR: fluorescent counter-screen in isolated mitochondria, dose response, counter-screen for MPTP inhibitor project, biochemical, fluorescence, uHTS hits | shares compounds with MPTP block | isolated mitochondria counterscreen, fluorescence read-out | IC50, µM | 780 compounds, 49% hits; in the data active = IC50 below about 80 µM
# * hit, by the source's call; i = inactive; . = no result given.
SMILES,MPTP block,NRP1-CendR mod,ATG4B inhibitor,CFTR F508del cor,SKN-1 inh,MPTP counter,others
FC(F)Sc1ccc(NC(=S)NC2CCCCC2)cc1,101*,4,10,.,-7,79*,
N#Cc1cccc(C#N)c1Oc1ccc(S(=O)(=O)Nc2ccc(Cl)cc2)cc1,77*,0,0,1,8,45*,
COc1ccc(CCNC(=O)c2nn(C)cc2Cl)cc1,-1,15,-2,-2,10,.,
Cc1sc2nc(CSc3ccccc3)nc(N3CCN(C)CC3)c2c1C,9,6,25,.,-1,.,
Cc1ccc(NC(=O)Nc2cccc([N+](=O)[O-])c2)cc1F,105*,-7,17,.,9,70*,
CC(=O)c1ccc(N2CCN(c3ccc(S(=O)(=O)NCCCN(C)C)cc3[N+](=O)[O-])CC2)cc1,36,-5,-7,-5,14,.,
CN(C)CCNS(=O)(=O)c1ccc(N2CCc3ccccc32)c([N+](=O)[O-])c1,88*,1,-2,0,22,-6,MPTP swell DR=12*;MPTP counter DR=49*
COC(=O)c1c(NC(=S)Nc2ccccc2Cl)sc(C)c1C,56*,-11,-4,.,15,70*,
CC1(Cc2cccc(F)c2)C(=O)Nc2ccc(-c3cccnc3)cc21 (stereo not given),0,-10,.,-1,14,.,
CCCn1c(/C=N/Nc2nc3ccccc3[nH]2)nc2ccccc21,90*,-3,9,.,22,81*,
C[C@H]1CCCCO[C@H](CN(C)C(=O)c2ccccc2)[C@@H](C)CN([C@@H](C)CO)C(=O)c2cc(NC(=O)Cc3ccccc3)ccc2O1,.,.,.,1,.,.,
CCCc1cn(CC[C@H]2CC[C@H](NC(=O)Cc3cccnc3)[C@@H](CO)O2)nn1,.,.,.,0,.,.,
COCC(=O)N1C[C@H]2[C@@H](c3ccccc31)[C@H](CO)N2Cc1ccccc1F,.,.,.,0,.,.,
Nc1nc(Cl)cc(N2CCC(c3cc(-c4ccc(Cl)cc4Cl)n[nH]3)CC2)n1,64*,4,6,.,-7,63*,
Cc1ccc(C(=O)NCCSCc2ccc(Cl)cc2Cl)cc1[N+](=O)[O-],68*,6,3,.,2,78*,
CC(C)C(N)c1csc(NC(=O)Nc2ccc(OC(F)(F)F)cc2)n1 (stereo not given),70*,-10,.,1,24,88*,
CN1CCN(/N=C/c2ccc(N(c3ccccc3)c3ccccc3)cc2)CC1,81*,0,16,-1,4,-15,
COCC#Cc1ccc2c(c1)O[C@@H](CN(C)CC1CCCC1)[C@H](C)CN([C@@H](C)CO)S2(=O)=O,.,.,.,2,.,.,
C[C@H](CO)N1C[C@H](C)[C@@H](CN(C)C)Oc2ccc(NS(=O)(=O)c3cn(C)cn3)cc2C1=O,.,.,.,-1,.,.,
NC1=NC[C@H](Cc2ccccc2)N1CCCCC1CCCCC1,82*,10,9,-1,1,48*,
CC(=O)Nc1nc(-c2ccc([N+](=O)[O-])cc2)cs1,0,8,-10,-1,1,.,
Oc1ccc(Cl)cc1-c1cc(-c2ccccc2Cl)[nH]n1,61*,2,35,.,-25,67*,
Cc1cc(Cl)ccc1NC(=O)CCC(=O)N/N=C/c1cc([N+](=O)[O-])ccc1O,17,3,-11,3,-6,.,
C=CCc1cccc(/C=C/c2cc(=O)c3ccccc3[nH]2)c1O,60*,-9,4,.,1,50*,
CN1CCN(c2ccc(NC(=S)NC(=O)c3cccc4c(Cl)cccc34)cc2)CC1,91*,5,-4,4,12,-8,
CN(C)CCCNC(=O)C[C@H]1CC[C@H]2[C@H](COc3ccc(NC(=O)NC4CCCC4)cc3C(=O)N2C)O1,.,.,.,0,.,.,

# Screening data (PubChem BioAssay)
